Assay results from PubChem BioAssay AID1159580 (chemical genetic matrix, 2015).
Several values for one entry are separate records, joined by “and”; a condition that tells them apart may be missing. Equal entries are not always repeated. The whole screen tested about 5,500 compounds, of which about 2,000 (36%) were called active. Another 18% or so got no clear call; they are omitted. Rule as the data show it: active = normalized growth mostly below about 0.91 (no sharp cut-off); inconclusive = no clear call, values can overlap the other calls; inactive = mostly above about 0.92. The list shows a part of the results.

Experiment: chemical genetic growth profiling, strain panel (AID 1159580);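 also: tested at 20 µM; growth read once vehicle control cultures reached saturation at 30 °C; 1 = growth at the plate median or of vehicle wells; lower values mean less growth of the strain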
Conditions: S. cerevisiae deletion strains, growth OD

Measured: normalized growth

CCc1cc(C(N)=S)ccn1
inactive: locus YAL021C, strain ccr4, hits give low values 1 | locus YAL026C, strain drs2, hits give low values 1 | locus YAL030W, strain snc1, hits give low values 0.994 | locus YBL061C, strain skt5, hits give low values 1.01 | locus YBR009C, strain hhf1, hits give low values 1 | locus YBR021W, strain FUR4, hits give low values 1.06 | locus YBR023C, strain chs3, hits give low values 1.02 | locus YBR171W, strain sec66, hits give low values 1 | locus YBR229C, strain ROT2, hits give low values 0.953 | locus YBR231C, strain swc5, hits give low values 1.04 | locus YBR279W, strain paf1, hits give low values 1 | locus YCL011C, strain gbp2, hits give low values 1.01 | locus YCL016C, strain dcc1, hits give low values 1 | locus YCL061C, strain MRC1, hits give low values 1.01 | locus YCL069W, strain vba3, hits give low values 0.991 | locus YCR088W, strain abp1, hits give low values 1 | locus YDL005C, strain med2, hits give low values 1 | locus YDL035C, strain GPR1, hits give low values 1.01 | locus YDL040C, strain nat1, hits give low values 0.998 | locus YDL074C, strain BRE1, hits give low values 0.991 | locus YDL101C, strain DUN1, hits give low values 0.981 | locus YDL134C, strain PPH21, hits give low values 0.985 | locus YDL185W, strain tfp1, hits give low values 0.976 | locus YDL192W, strain arf1, hits give low values 0.981 | locus YDR001C, strain nth1, hits give low values 1 | locus YDR069C, strain doa4, hits give low values 0.978 | locus YDR101C, strain arx1, hits give low values 0.93 | locus YDR137W, strain rgp1, hits give low values 1.02 | locus YDR150W, strain NUM1, hits give low values 0.983 | locus YDR159W, strain sac3, hits give low values 0.953 | locus YDR162C, strain NBP2, hits give low values 1 | locus YDR195W, strain ref2 0.979 | locus YDR297W, strain sur2, hits give low values 1 | locus YDR318W, strain mcm21, hits give low values 1 | locus YDR334W, strain swr1, hits give low values 1.01 | locus YDR335W, strain msn5, hits give low values 0.996 | locus YDR388W, hits give low values 0.995 | locus YDR392W, strain spt3, hits give low values 0.938 | locus YDR502C, strain sam2, hits give low values 0.98 | locus YEL003W, strain gim4, hits give low values 0.998 | locus YEL037C, strain rad23, hits give low values 0.999 | locus YEL061C, strain CIN8 (second series), hits give low values 0.994 | locus YEL061C, strain CIN8, hits give low values 0.959 | locus YER015W, strain faa2, hits give low values 1.01 | locus YER016W, strain bim1, hits give low values 0.957 | locus YER110C, hits give low values 0.98 | locus YER111C, strain swi4, hits give low values 0.996 | locus YER155C, strain BEM2 (second series), hits give low values 0.943 | locus YER155C, strain BEM2, hits give low values 0.99 | locus YER167W, strain BCK2, hits give low values 0.994 | locus YFR010W, strain ubp6, hits give low values 1 | locus YGL078C, strain dbp3, hits give low values 0.986 | locus YGL086W, strain mad1, hits give low values 0.964 | locus YGL167C, strain pmr1, hits give low values 1 | locus YGL173C, strain kem1, hits give low values 0.995 | locus YGL227W, strain vid30, hits give low values 1.01 | locus YGL240W, strain doc1, hits give low values 0.978 | locus YGL248W, strain PDE1, hits give low values 0.989 | locus YGL253W, strain hxk2, hits give low values 1.01 | locus YGR135W, strain pre9, hits give low values 1.05 | locus YGR252W, strain gcn5, hits give low values 1.14 | locus YHR013C, strain ard1, hits give low values 1.05 | locus YHR027C, strain rpn1, hits give low values 1.01 | locus YHR030C, strain SLT2, hits give low values 0.997 and 1.11 | locus YHR079C, strain IRE1 (second series), hits give low values 0.993 | locus YHR079C, strain IRE1, hits give low values 1.08 | locus YHR094C, strain hxt1, hits give low values 0.987 | locus YHR129C, strain ARP1, hits give low values 0.991 | locus YHR142W, strain chs7, hits give low values 1.02 | locus YHR200W, strain rpn10, hits give low values 0.98 | locus YIL066C, strain RNR3, hits give low values 0.965 | locus YIL073C, strain SPO22, hits give low values 1.08 | locus YIL125W, strain kgd1, hits give low values 0.981 | locus YIR030C, strain dcg1, hits give low values 0.99 | locus YJL092W, strain hpr5, hits give low values 1.01 | locus YJL095W, strain BCK1 (second series), hits give low values 1 | locus YJL095W, strain BCK1, hits give low values 0.964 and 1.07 | locus YJL115W, strain asf1, hits give low values 1.01 | locus YJL129C, strain trk1, hits give low values 1.03 | locus YJL134W, strain LCB3, hits give low values 0.991 | locus YJL154C, strain vps35, hits give low values 0.995 | locus YJL164C, strain tpk1, hits give low values 1.02 | locus YJL166W, strain qcr8, hits give low values 1.04 | locus YJL168C, strain set2, hits give low values 0.991 | locus YJL187C, strain SWE1 (second series), hits give low values 0.941 | locus YJL187C, strain SWE1, hits give low values 1.01 | locus YJR043C, strain POL32, hits give low values 0.983
